Laboratory results: PubChem BioAssay (NCATS)
Inconclusive results are not listed. The source made the active and inactive calls. Calls come from the whole dose curve; as a rule, active = well fitted curve in the direction sought with a large enough effect; inconclusive = small, poorly fitted or top-dose-only effect, or another doubt; inactive = no such curve, though single readings can be large; an effect the other way counts as inactive or inconclusive. *1 amine or outer side, *2 acyl side, *3 side chain or, on linkers, in order; H or OH if unused. Where a SMILES comes first, the peptide text is derived from it. [ ]: non-standard residue; d: D form. X13 = O=C(C(CC(O)CO)O[*:1])[*:2]; NMeV = CN[CH](C(=O)O)C(C)C; NMeA = CN[CH](C)C(=O)O; βAla = NCCC(=O)O

Key:
[1] = biological target: Glutathione peroxidase 1 (Homo sapiens) (UniProt P07203); test: Primary qHTS Assay for Inhibitors of Recombinant Selenoprotein Glutathione Peroxidase 1 (GPX1) (AID 1845191); note: nearly all actives have a fitted effect of over 65% in size
How it was run: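 GR-coupled assay: compounds preincubated 30 min at room temperature with GPX1, then reaction started with CHP; final 10 nM GPX1, 1 mM GSH, 0.5 mM CHP, 0.5 mM NADPH, 100 nM GR, 0.01% BSA, pH 7.5 Tris buffer. NADPH fluorescence (340/450 nm) read at 0 and 15 min.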

[2] = biological target: Phospholipid hydroperoxide glutathione peroxidase GPX4 (Homo sapiens) (UniProt P36969); test: Primary qHTS Assay for Inhibitors of Recombinant Selenoprotein Glutathione Peroxidase 4 (GPX4) (AID 1845192); note: nearly all actives have a fitted effect of over 65% in size
How it was run: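 GR-coupled assay: recombinant GPX4 preincubated 30 min with compound at room temperature; final 200 nM GPX4, 1 mM GSH, 0.5 mM cumene hydroperoxide, 0.5 mM NADPH, 100 nM GR, 0.01% BSA, pH 7.5 Tris. NADPH fluorescence (340/450 nm) read at 0 and 15 min.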

[3] = biological target: Luciferin 4-monooxygenase (Photinus pyralis) (UniProt P08659); test: Primary firefly luciferase (FLuc) qHTS assay for identification of artifact compounds. (AID 1845220); note: nearly all actives have a fitted effect of over 60% in size
How it was run: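 Titrated compounds were incubated 15 min at RT, protected from light, with luciferin and ATP at 10 uM; reaction started with 10 nM FLuc, luminescence imaged at 5 min, and concentration-response fitted by Hill equation.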

[4] = Primary fluorescence-based thiol-reactive (MSTI) qHTS assay for identification of artifact compounds. (AID 1845221); note: nearly all actives have a fitted effect of over 65% in size; note: potency is the fitted concentration of half-maximal effect
How it was run: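 Probe: MSTI 4 uM, PBS pH 7.4, 2% DMSO. Incubation 1 h, RT, light-protected. Readout fluorescence 525/598 nm.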

[5] = tested on: Nanoluciferase (engineered Oplophorus gracilirostris luciferase); test: Primary Nanoluciferase (NLuc) qHTS assay for identification of artifact compounds. (AID 1845222);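 note: NLuc secreted into diluted conditioned medium of S16 cells; series mostly up to about 54 µM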
How it was run: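 qHTS format, against NLuc in S16 cell-conditioned medium. Nano-Glo substrate 1:100 was added after 15 min at room temperature. Luminescence was taken after a further 5 min.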

Measured: Potency

Sequence of Phospholipid hydroperoxide glutathione peroxidase GPX4 (Homo sapiens) (P36969 whole entry, looked up): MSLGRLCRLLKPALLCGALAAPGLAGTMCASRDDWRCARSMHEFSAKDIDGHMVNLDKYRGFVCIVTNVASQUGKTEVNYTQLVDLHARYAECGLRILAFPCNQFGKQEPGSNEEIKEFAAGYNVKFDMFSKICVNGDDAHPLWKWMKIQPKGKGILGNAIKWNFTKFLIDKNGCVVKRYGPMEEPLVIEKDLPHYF
Sequence of Glutathione peroxidase 1 (Homo sapiens) (P07203 whole entry, looked up): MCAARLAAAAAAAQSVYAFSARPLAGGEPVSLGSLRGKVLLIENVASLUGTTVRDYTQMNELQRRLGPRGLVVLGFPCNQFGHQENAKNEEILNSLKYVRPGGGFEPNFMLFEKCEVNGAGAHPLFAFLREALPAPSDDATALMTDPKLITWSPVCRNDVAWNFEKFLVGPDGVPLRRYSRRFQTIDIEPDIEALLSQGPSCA

CC(=O)O[C@@H]1[C@@H](O)[C@H](C)O[C@@H](O[C@H]2[C@@H]3C=CO[C@@H](O[C@@H]4O[C@H](CO)[C@@H](O)[C@H](O)[C@H]4OC(C)=O)[C@@H]3[C@@]3(CO)O[C@@H]23)[C@@H]1OC(=O)/C=C/c1ccc(O)cc1
active: [4] 6.3 µM
inactive: [1] | [2] | [3] | [5]

C[C@@H]1CC[C@]2(C(=O)O)CC[C@]3(C)C(=CCC4[C@@]5(C)C[C@@H](O)[C@@H](O)C(C)(C)C5CC[C@]43C)C2[C@]1(C)O (stereo not given in full)
inactive: [1] | [2] | [3] | [4] | [5]

Cc1cccc(NC(=O)CN2CCC(c3ccccn3)CC2)c1
inactive: [1] | [2] | [3] | [4] | [5]

O=C(/C=C/c1ccc(O)c(O)c1)O[C@@H]1[C@@H](O)[C@H](OC2CCCCC2O)O[C@H](CO)[C@H]1O (stereo not given in full)
active: [4] 2.92 µM
inactive: [1] | [2] | [3] | [5]

CC(NC(=O)c1ccccc1N)C(=O)O (stereo not given)
inactive: [1] | [2] | [3] | [4] | [5]

Cc1nnc(-c2sc(NC(=O)[C@H](C(C)C)n3c(=O)[nH]c4ccccc4c3=O)nc2C)o1
inactive: [1] | [2] | [3] | [4] | [5]

O=C(O)CC1CCC(c2ccc(-c3ccc(Nc4ccc(C(F)(F)F)nc4)cn3)cc2)CC1 (stereo not given)
inactive: [1] | [2] | [3] | [4] | [5]

CC1CCC2(NC1)OC1C(O)C3C4CCC5CC(O[C@@H]6O[C@H](CO)[C@@H](O)[C@H](O)[C@H]6O[C@@H]6O[C@@H](C)[C@H](O)[C@@H](O)[C@H]6O)CCC5(C)C4CCC3(C)C1C2C (stereo not given in full)
inactive: [1] | [2] | [3] | [4] | [5]

Cc1cc(OCCN2CCOCC2)nn1-c1ccc2ccccc2c1
inactive: [1] | [2] | [3] | [4] | [5]

O=C(NCC(=O)N1CCCC1)Nc1ccc2ccccc2c1
inactive: [1] | [2] | [3] | [4] | [5]

CC1=C[C@H](O)[C@H]2C(C)(C)CCC[C@]2(C)[C@@]1(O)CO
inactive: [1] | [2] | [3] | [4] | [5]

Cc1ccc(-c2c(-c3nn(C)c4ncnc(N5CCC(N6CCCCC6)C5)c34)cnn2C)cc1 (stereo not given)
inactive: [1] | [2] | [3] | [4] | [5]

CC(=O)NC(C(=O)OC1CCC(C)(C)C2CC=C3C(=O)OCC3C12C)C(C)C (stereo not given)
inactive: [1] | [2] | [3] | [4] | [5]

OC[C@H]1O[C@@H](OCc2ccccc2)[C@H](O)[C@@H](O)[C@@H]1O
active: [4] 5.32 µM
inactive: [1] | [2] | [3] | [5]

COc1cc(/C=C/C(=O)OCC2OC(OC3(CO)OC(CO)C(O)C3O)C(O)C(O)C2O)ccc1O (stereo not given)
inactive: [1] | [2] | [3] | [4] | [5]

COc1cccc(C(=O)NCCNc2nc3cc(C)cc(C)c3cc2C#N)c1
inactive: [1] | [2] | [3] | [4] | [5]

O=C(NC/C=C/CN1CCN(c2cccc(Cl)c2Cl)CC1)c1ccc(-c2ccccn2)cc1
inactive: [1] | [2] | [3] | [4] | [5]

C[C@@H]1C[C@@H](O)[C@@]23CO[C@]2(CO)C[C@@H](O)CC3[C@@]12CC(c1ccoc1)OC2=O (stereo not given in full)
inactive: [1] | [2] | [3] | [5]
active: [4] 6.56 µM

Fc1cccc(CN(C2=NCCN2)c2c(Cl)cccc2Cl)c1
inactive: [1] | [2] | [3] | [4] | [5]

C[C@H]1CC[C@@]2(OC1)O[C@H]1CC3C4CC[C@H]5C[C@@H](O)CC[C@]5(C)C4CC(=O)[C@]3(C)[C@H]1[C@@H]2C (stereo not given in full)
inactive: [1] | [2] | [3] | [4] | [5]

CCC(C)C1NC(=O)C2CCCN2C(=O)C(CC(O)CO)OC(=O)CCNC(=O)C(C)N(C)C(=O)C(C(C)C)N(C)C1=O (stereo not given) (cyclo([X13]PI[NMeV][NMeA][βAla]); configuration not given here)
inactive: [1] | [2] | [3] | [4] | [5]

Cc1ccccc1NC(=O)Nc1ccc(CN2C(=O)N([C@@H](CC(C)C)C(=O)N[C@@H](CC(=O)O)c3ccccc3)C(=O)C2(C)C)cc1
inactive: [1] | [2] | [3] | [4] | [5]

CC(=O)C1CCC(=O)N1Cc1ccccc1 (stereo not given)
inactive: [1] | [2] | [3] | [4] | [5]
